The source of these data is PubChem BioAssay (Tox21).

A short description of test [1]: qHTS assay to identify small molecule antagonists of the thyroid receptor (TR) signaling pathway (AID 743065). Further: nearly all actives have a fitted effect of over 55% in size. Further: potency means the concentration at half of the fitted maximal effect. In outline:
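Antagonism measured as loss of luciferase signal in GH3 cells stably carrying a TRE-luciferase reporter, co-treated with compound and T3 (1 nM final) for 23.5 h at 37 C. Viability was read in the same well by CellTiter-Fluor.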
A general note: Quantitative high-throughput screening tests each substance at several concentrations.

The subject of test [2] is thyroid hormone receptor (rat, GH3 cells). As to the kind of experiment: qHTS assay to identify small molecule agonists of the thyroid receptor (TR) signaling pathway (AID 743066; calls by dose curve; further: potency means the concentration at half of the fitted maximal effect).
Test [3] is described as follows: qHTS assay to identify small molecule antagonists of the estrogen receptor alpha (ER-alpha) signaling pathway - cell viability counter screen (AID 743074; calls by dose curve;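 further: HEK293 cells carrying ER-alpha-UAS-bla reporter stimulated with 17beta-estradiol; nearly all actives have a fitted effect of over 45% in size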; further: potency means the concentration at half of the fitted maximal effect).
Test [4] can be described thus: qHTS assay to identify small molecule antagonists of the estrogen receptor alpha (ER-alpha) signaling pathway using the BG1 cell line - cell viability counter screen (AID 743081).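 Further: compound given together with 17beta-estradiol as the ER stimulus; series mostly up to about 70 µM; nearly all actives have a fitted effect of over 45% in size.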
In test [5] the target is Aromatase (Homo sapiens) (UniProt P11511). As to the kind of experiment: qHTS assay to identify aromatase inhibitors (AID 743083). Further: series mostly up to about 70 µM; nearly all actives have a fitted effect of over 55% in size.
Chain of Aromatase (Homo sapiens) (P11511 whole entry, looked up): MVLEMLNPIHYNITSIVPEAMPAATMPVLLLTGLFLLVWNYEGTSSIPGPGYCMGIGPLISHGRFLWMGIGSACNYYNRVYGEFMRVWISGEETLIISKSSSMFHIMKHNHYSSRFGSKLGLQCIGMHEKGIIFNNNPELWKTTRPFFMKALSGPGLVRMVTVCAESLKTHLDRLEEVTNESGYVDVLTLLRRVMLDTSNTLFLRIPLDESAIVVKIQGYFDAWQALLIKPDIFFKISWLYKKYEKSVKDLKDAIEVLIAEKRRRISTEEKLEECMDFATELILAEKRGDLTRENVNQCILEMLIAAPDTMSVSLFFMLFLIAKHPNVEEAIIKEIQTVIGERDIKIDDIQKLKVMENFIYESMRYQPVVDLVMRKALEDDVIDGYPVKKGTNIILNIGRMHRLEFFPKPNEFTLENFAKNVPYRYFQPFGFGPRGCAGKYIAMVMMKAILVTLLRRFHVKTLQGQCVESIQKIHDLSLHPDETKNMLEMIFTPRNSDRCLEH
Test [6] concerns the target Estrogen receptor (Homo sapiens) (UniProt P03372). As to the kind of experiment: qHTS assay to identify small molecule antagonists of the estrogen receptor alpha (ER-alpha) signaling pathway (AID 743069; active means well fitted curve in the direction sought with a large enough effect in the signal ratio in the repeat runs, not every such curve was filed as active; the % refers to the signal ratio). In short, it runs like this:
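Antagonist mode: compounds in DMSO were co-added with 17beta-estradiol to ER-alpha-bla HEK293 cells (2% charcoal-stripped serum) and left 18 h at 37C. Reporter inhibition was measured as FRET fluorescence after 2 h LiveBLAzer substrate at room temperature.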

Test [7] has the same target. As to the kind of experiment: qHTS assay to identify small molecule agonists of the estrogen receptor alpha (ER-alpha) signaling pathway (AID 743075; calls by dose curve;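 further: HEK293 GripTite cells with ER-alpha and UAS-driven beta-lactamase reporter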; further: potency means the concentration at half of the fitted maximal effect).
Test [8] has the same target. As to the kind of experiment: qHTS assay to identify small molecule agonists of the estrogen receptor alpha (ER-alpha) signaling pathway using the BG1 cell line (AID 743079). Further: nearly all actives have a fitted effect of over 20% in size. Further: potency means the concentration at half of the fitted maximal effect.
Test [9] in a line: qHTS assay to identify small molecule antagonists of the estrogen receptor alpha (ER-alpha) signaling pathway using the BG1 cell line (AID 743080; calls by dose curve;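 further: BG1 cells stimulated with 17beta-estradiol alongside compound; series mostly up to about 70 µM; nearly all actives have a fitted effect of over 25% in size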). In short, it runs like this: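 Seeding, 24 h rest, compound transfer from DMSO, 17beta-estradiol addition, 21.5 h incubation, CellTiter-Fluor (30 min, 37 C), then ONE-Glo (30 min, room temperature): this sequence was run on BG1-Luc-4E2 reporter cells.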

Inconclusive results are not listed. Calls of active or inactive are those of the source. Unless noted, the call rests on the fitted dose curve; in most records, active means well fitted curve in the direction sought with a large enough effect in the repeat runs; inconclusive means weak or mixed curves; inactive means no such curve, though single readings can be large; an effect the other way counts as inactive or inconclusive.

Chain of Estrogen receptor (Homo sapiens) (P03372 whole entry, looked up): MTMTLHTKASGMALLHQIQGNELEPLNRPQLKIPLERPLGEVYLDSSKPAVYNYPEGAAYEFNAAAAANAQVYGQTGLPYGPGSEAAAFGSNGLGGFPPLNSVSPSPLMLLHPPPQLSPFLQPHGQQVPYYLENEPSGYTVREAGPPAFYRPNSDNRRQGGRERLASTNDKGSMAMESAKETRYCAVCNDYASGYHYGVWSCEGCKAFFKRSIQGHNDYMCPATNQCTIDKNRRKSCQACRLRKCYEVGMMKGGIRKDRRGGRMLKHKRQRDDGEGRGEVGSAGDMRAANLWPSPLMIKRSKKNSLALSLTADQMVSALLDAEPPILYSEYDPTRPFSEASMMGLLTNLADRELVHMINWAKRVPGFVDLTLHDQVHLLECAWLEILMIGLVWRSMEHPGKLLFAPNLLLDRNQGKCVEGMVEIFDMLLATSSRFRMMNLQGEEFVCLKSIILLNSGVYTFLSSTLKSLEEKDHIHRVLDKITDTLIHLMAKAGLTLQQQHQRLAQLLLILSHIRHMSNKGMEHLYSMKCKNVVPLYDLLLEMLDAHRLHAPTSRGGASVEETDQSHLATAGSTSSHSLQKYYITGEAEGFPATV

In the case of `O=C(O)c1ccccc1C(=O)Nc1ccc(S(=O)(=O)Nc2nccs2)cc1`, the Potency result in test [1], in test [2] and in [3] was “inactive” throughout. The outcome in [4] and in test [5] was inactive.

Regarding `C1CCN2C[C@@H]3C[C@@H](CN4CCCC[C@@H]34)[C@H]2C1`, the Potency entry in test [1], in test [2] and in [3] was “inactive” in each case. For the same compound, the outcome in [5] was inactive.

Turning to `NC(=O)C1(N2CCCCC2)CCN(CCCC(=O)c2ccc(F)cc2)CC1`, the Potency result in test [2], in [6], in [3], in test [7] and in test [8] was “inactive” each time. The compound was called inactive in [9], in test [4] and in [5].

Regarding `CC(C)c1ccccc1O`, the Potency result in test [1], in test [2] and in [3] was “inactive” throughout. Further, the result in test [4] and in test [5] was inactive.

Take `NCCc1ccn[nH]1`: the Potency result in [6], in test [3], in [7] and in test [8] was “inactive” in each case. For the same compound, the outcome in [9], in test [4] and in [5] was inactive.

Turning to `OC(CCN1CCCCC1)(c1ccccc1)c1ccccc1`, the Potency entry in test [2], in test [6], in test [3], in test [7] and in [8] was “inactive” each time. The call in [9] and in [5] was inactive.

As to `Cc1ccc2c(c1)c1c3n2CCNC3CCC1` (stereo unspecified), the Potency in test [1] is 23.7 µM (active). Moreover, in test [3], the Potency entry was “inactive”. For the same compound, the compound was called inactive in [4] and in test [5].

Take `CCCCC/C=C/CC(=O)OC`: the Potency entry in test [1] and in test [3] was “inactive” each time. The outcome in test [4] and in test [5] was inactive.

Take `O=C1c2ccccc2-c2ccccc21`: the Potency entry in [1], in test [2] and in test [3] was “inactive” throughout. The compound was called inactive in test [4] and in test [5].

With `NC(Cc1c[nH]c2ccccc12)C(=O)O` (stereo unspecified), the Potency result in [1], in [2] and in [3] was “inactive” throughout. Moreover, the compound was called inactive in test [4] and in [5].

On to `NS(=O)(=O)c1cc2c(cc1Cl)NC(CC1CCCC1)NS2(=O)=O` (stereo unspecified), for which the Potency result in test [1], in test [2] and in [3] was “inactive” in each case. Besides, the compound was classed as inactive in [4] and in test [5].

Consider `COc1cc2c(Nc3ccc(Br)cc3F)ncnc2cc1OCC1CCN(C)CC1`, for which, in test [1], the Potency is 5.31 µM (active). Moreover, the Potency result in test [6] and in test [8] was “inactive” throughout. The compound was called inactive in test [5].

With `O=C(O)Cc1cccc(-c2cc(CCCCCCc3ccc(O[C@H]4O[C@H](CO)[C@@H](O)[C@H](O)[C@@H]4O)c(-c4cccc(CC(=O)O)c4)c3)ccc2O[C@H]2O[C@H](CO)[C@@H](O)[C@H](O)[C@@H]2O)c1`, the Potency result in [1] and in test [2] was “inactive” throughout. For the same compound, the compound was called inactive in [4] and in [5].

With `Cc1ncc([N+](=O)[O-])n1CC(O)CCl` (stereo unspecified), the Potency result in test [1], in test [2] and in test [3] was “inactive” each time. The compound was classed as inactive in test [4] and in [5].

Turning to `Cc1oc(=O)oc1CN1CCN(c2cc3c(cc2F)c(=O)c(C(=O)O)c2n3C(C)S2)CC1` (stereo unspecified), the Potency entry in [2] and in test [3] was “inactive” in each case. The Potency was 23.9 µM [activator] (active) in test [7] and 8.41 µM (active) in test [8]. The outcome in [9], in test [4] and in test [5] was inactive.

As to `CC(C)(CO)[C@@H](O)C(=O)NCCCO`, the Potency entry in [6], in test [3], in test [7] and in test [8] was “inactive” each time. In addition, the compound was called inactive in test [9], in [4] and in test [5].

With `CCCCC[Si](OCC)(OCC)OCC`, the Potency result in test [3] was “inactive”. Besides, the outcome in test [4] and in test [5] was inactive.

As for `CCCCCCCCCCCCCCCC(=O)NCCO`, the Potency result in test [1], in test [2] and in test [3] was “inactive” throughout. The compound was called inactive in [4] and in [5].

For `Nc1ccc(S(=O)(=O)Nc2ccccn2)cc1`, the Potency entry in test [6], in test [3], in [7] and in [8] was “inactive” throughout. In addition, the call in test [9], in test [4] and in test [5] was inactive.

Turning to `COc1ccc(N=Nc2cc(C)c(N=Nc3ccc(S(=O)(=O)O)cc3)cc2OC)cc1`, the Potency entry in test [3] was “inactive”. Moreover, the result in test [5] was inactive.

As to `FC(F)(F)c1ccc(Cl)cc1Cl`, the Potency result in [1], in test [2] and in test [3] was “inactive” in each case. Moreover, the result in [4] and in [5] was inactive.

Regarding `C1=CCC(c2ccccc2)CC1` (stereo unspecified), the Potency result in test [1], in [2] and in test [3] was “inactive” in each case. The compound was classed as inactive in test [4] and in test [5].

Turning to `CCCCCCCC[Si](OCC)(OCC)OCC`, the Potency result in test [1] and in test [2] was “inactive” each time. The Potency in test [3] is 54.9 µM (active). In addition, the compound was classed as inactive in test [4] and in [5].

Consider `C[C@H](CCC(=O)NCC(=O)O)[C@H]1CC[C@H]2[C@@H]3[C@H](O)C[C@@H]4C[C@H](O)CC[C@]4(C)[C@H]3C[C@H](O)[C@]12C`, for which the Potency result in [1] and in test [3] was “inactive” in each case. In addition, the Potency in test [2] was 74.8 µM (active). For the same compound, the compound was classed as inactive in test [4] and in test [5].

As to `CCCCCCCCC(=O)OCC`, the Potency result in test [2], in test [6], in [3], in [7] and in test [8] was “inactive” throughout. For the same compound, the outcome in test [9], in [4] and in [5] was inactive.

As to `Cc1ccccc1N1CCN(CCc2nnc3n2CCCC3)CC1`, the Potency result in [1], in [2] and in test [3] was “inactive” in each case. Moreover, the compound was called inactive in test [4] and in test [5].

On to `CC1(N)CCC(C(C)(C)N)CC1` (stereo unspecified), for which the Potency entry in test [1], in [2] and in [3] was “inactive” throughout. For the same compound, the compound was classed as inactive in test [4] and in test [5].

With `CCOC(=O)CCc1ccccc1`, the Potency entry in [1], in [2] and in test [3] was “inactive” each time. In addition, the outcome in [4] and in [5] was inactive.
